PubChem BioAssay AID620 (Sanford-Burnham Center for Chemical Genomics, 2007)
The whole screen tested about 87,000 compounds, of which about 360 (0.41%) were called active. Cut-off read from the data, not from the text of the source: active = cytotoxicity above about 50%; inactive = the rest. Many of the other results were omitted from the sample, so actives are more common in it than they were.

Experiment: HT1080 cell viability loss – fluorescence readout (AID 620);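 note: cells exposed to compound overnight then 4 h with Alamar Blue; 0% = vehicle DMSO and 100% = killing control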
Conditions: at 10 µM, stronger effect = higher value

SMILES	cytotoxicity
O=C1CC(c2ccccc2)CC(O)=C1C=NCCCO (configuration not stated)	4.4% (inactive)
CCOc1cc(/C=N/n2cnnc2)ccc1O	-5% (inactive)
CCOC(=O)c1[nH]c(C)c(C(=O)Nc2ccccc2C)c1C	61.8% (active)
CC(C)(C)C(=O)/C(=C\c1ccc([N+](=O)[O-])cc1)n1cncn1	89% (active)
O=C(CSc1nnc(COc2ccc(Cl)cc2)o1)N1c2ccccc2CCc2ccccc21	62.4% (active)
Cn1c(SCC(=O)NCCNC(=O)CSc2nnc(C(F)(F)F)n2C)nnc1C(F)(F)F	5.9% (inactive)
COC(=O)CSc1cc(C)nc(SC)n1	-7.3% (inactive)
Cc1cc(=O)oc(C)c1C(=O)N1CCN(c2ccc(F)cc2)CC1	5.9% (inactive)
CCOc1ccccc1C1CC(=O)Nc2cc3c(cc21)OCO3 (configuration not stated)	67.2% (active)
CCn1c(SCC(=O)O)nnc1C1CCCCC1	3.3% (inactive)
COc1ccc(OC)c(NS(=O)(=O)c2ccc(N3CCCC3=O)cc2)c1	60.6% (active)
CNc1nc(-c2ccccn2)nnc1-c1ccccc1	10.4% (inactive)
O=C(COC(=O)c1ccccc1)NCc1ccco1	6.9% (inactive)
CSc1nc(-c2ccc(Cl)cc2)nn1S(=O)(=O)c1ccc(Cl)cc1	-13% (inactive)
CCCC1=Nc2cc(C(=O)NCCCOCC)ccc2Sc2ccccc21	63.8% (active)
CCOC(=O)Cn1nc(-c2ccc(Cl)cc2)ccc1=O	-5% (inactive)
CCOc1cc(S(=O)(=O)N2CC=C(c3ccc(F)cc3)CC2)c(OCC)cc1-n1cnnn1	52.5% (active)
COCCOC(=O)c1[nH]c2c(c1C)C(=O)CC(c1ccc(N(C)C)cc1)C2 (configuration not stated)	-0.7% (inactive)
CCCc1nc2oc3cc(OC)ccc3c(=O)c2c(=O)n1Cc1ccco1	-4.1% (inactive)
Cn1cc(/C=N/n2cnc3scc(-c4ccc(Cl)cc4)c3c2=O)c2ccccc21	57.8% (active)
COc1ccc(C2=Nn3c(nnc3-c3ccccc3)SC2)cc1OC	11.6% (inactive)

SMILES	cytotoxicity
CCOC(=O)N1CCN(C(=O)CSc2nc3ccccc3c(=O)n2-c2ccccc2)CC1	5.2% (inactive)
Cc1cc(C)n(Cc2ccccc2F)c(=O)c1C#N	4.8% (inactive)
Cc1c(C(=O)O)[nH]c2c1C(=O)CC(c1ccc(Cl)cc1)C2 (configuration not stated)	-4.3% (inactive)
COc1ccc(CCNc2nnc(Sc3nnnn3-c3ccccc3)s2)cc1OC	57.2% (active)
COC(=O)C(Cc1cnc(Cl)s1)(C(=O)OC)c1ccc([N+](=O)[O-])cc1[N+](=O)[O-]	-2% (inactive)
O=C(CSc1nnc(-c2ccccn2)n1Cc1ccccc1)Nc1ccc2c(c1)OCO2	3.3% (inactive)
CC1Cc2ccccc2N1S(=O)(=O)c1ccc2c(c1)n(C)c(=O)c(=O)n2C (configuration not stated)	-1.8% (inactive)
CC(C(=O)OCc1nnc(-c2ccccc2)o1)N1C(=O)c2ccccc2C1=O (configuration not stated)	4.5% (inactive)
COc1ccccc1NC(=O)N(Cc1ccco1)Cc1cc2cccc(C)c2[nH]c1=O	-8% (inactive)
CS(=O)(=O)N1CCN(c2ccccc2NC(=O)c2ccc(-c3ccc(Cl)cc3Cl)o2)CC1	6% (inactive)
C=CCN1C(=O)S/C(=C/c2ccsc2)C1=O	2.6% (inactive)
Nc1ccc2c(c1)C(=O)C(=O)c1ccccc1-2	92.7% (active)
COc1ccc(-c2n[nH]c(C)c2-c2ccc(Cl)cc2)c(O)c1	-10.8% (inactive)
O=C(Nc1ccccc1N1CCCCC1)c1ncoc1-c1ccc(F)cc1	-6.7% (inactive)
COc1ccc(C(=O)c2ccc(OC)c3cccc(O)c23)cc1OC	-5.2% (inactive)
O=S(=O)(Nc1cccc2ncccc12)c1cccs1	85% (active)
COCc1cc(C)nc(SCC(=O)Nc2cccc(C)c2C)c1C#N	-2% (inactive)
Cc1cccc(N2CCN(C(=O)c3ccncc3)CC2)c1C	21.3% (inactive)
CCc1ccc2c(c1)[C@]1(C(=O)N2)[C@@H]2C(=O)N(Cc3ccccc3)C(=O)[C@@H]2[C@@H]2CCCN21	-2.5% (inactive)
O=C1CCC(=O)N1c1ccccc1-c1ccccc1	-0.5% (inactive)
CNC(=O)CN1C(=O)CSc2ncccc21	-11.8% (inactive)

SMILES	cytotoxicity
CCSc1nnc(-c2ccc(S(=O)(=O)N3CCOCC3)cc2)n1CC1CCCO1 (configuration not stated)	-1.1% (inactive)
CCOCCCNC(=O)C1CCN(S(=O)(=O)N2CCCCC2)CC1	1.1% (inactive)
CCOc1ccc(S(=O)(=O)Nc2cc(OC)ccc2OC)cc1	59.8% (active)
CCOc1ccc(NC(=O)c2cnccn2)cc1	-17% (inactive)
CCCCOc1ccc(Br)cc1/C(C)=N/NC1=NCCN1	65.1% (active)
COc1ccc(Cl)cc1S(=O)(=O)N1CCN(C(=O)c2cc(OC)c(OC)c(OC)c2)CC1	-2.5% (inactive)
Clc1ccc(C2=Nn3c(nnc3-c3n[nH]c4c3CCC4)SC2)cc1	6.1% (inactive)
COC(=O)c1ccc(C)c(NS(=O)(=O)c2ccc(OC)c(OC)c2)c1	4% (inactive)
Cc1ccc(NC(=O)CSc2nc(-c3ccco3)cc(C(F)(F)F)n2)cc1C	-8.6% (inactive)
NC(=O)Nc1ccc(Oc2c(F)c(F)c(F)c(F)c2F)cc1	6% (inactive)
Cc1ccc2nc(SCC(=O)Nc3cc(C(F)(F)F)ccc3N3CCOCC3)[nH]c2c1	62.5% (active)
Cn1c(SCC(=O)N2CCCc3ccccc32)nnc1-c1c[nH]c2ccccc12	2.9% (inactive)
C=Cn1c(C(=O)O)cc(CC)c1-c1ccccc1	-2.7% (inactive)
Cc1onc(-c2ccccc2)c1C(=O)Nc1ccccc1N1CCOCC1	3.3% (inactive)
O=C(NCc1ccccn1)C1CCCN(Cc2cnn(-c3ccccc3)c2-n2cccc2)C1 (configuration not stated)	-8.2% (inactive)
O=C(NCc1ccc2c(c1)OCO2)c1nn(-c2ccccc2)c(=O)c2ccccc12	-4.7% (inactive)
COc1cc2c(cc1OC)C(c1cccc(OC)c1OC)CC(=O)N2 (configuration not stated)	-0.5% (inactive)
O=C(O)c1cccc(CN2C(=O)CSC2=O)c1	3.1% (inactive)
Cc1ncc(S(=O)(=O)c2ccc(Cl)cc2)c(-c2ccccc2)n1	18.2% (inactive)
COc1cc(C2=NOC(C(=O)NCc3ccccn3)C2)cc(OC)c1OC (configuration not stated)	-2.6% (inactive)
